The results in this text go back to PubChem BioAssay (EPA / NIEHS).

One may read the AC50 as the midpoint of the concentration-response curve, whichever way the signal moves.

The structures appear in SMILES notation. Results filed as inconclusive are left out. Active and inactive are the calls of the source. How the source made its calls: active means hit-call score of the fitted dose curve at least 0.9, where 1 is the maximum; inconclusive means response in the unintended direction; inactive means score below 0.9.

For this assay, the system named is 5-hydroxytryptamine receptor 2C (pig). As to the kind of experiment: NVS_GPCR_p5HT2C: NovaScreen (NVS) G Protein-Coupled Receptor Assay for pig Serotonin, 5-Hydroxytryptamine Receptor 2C (5HT2C) (AID 2283288). On the procedure:
NVS_GPCR_p5HT2C is a biochemical, single-readout assay that uses extracted gene-proteins from Pig choroid plexus membranes in a tissue-based cell-free assay. Measurements were taken 1 hour after chemical dosing in a 48-well plate.NVS_GPCR_p5HT2C is one of one assay component(s) measured or calculated from the NVS_GPCR_p5HT2C assay. It is designed to make measurements of radioligand binding, a form of binding reporter, as detected with scintillation counting signals by Filter-based radiodetection technology.Data from the assay component NVS_GPCR_p5HT2C was analyzed into 1 assay endpoint. This assay endpoint, NVS_GPCR_p5HT2C, was analyzed in the positive analysis fitting direction relative to DMSO as the negative control and baseline of activity. Using a type of binding reporter, loss-of-signal activity can be used to understand changes in the binding as they relate to the gene HTR2C. Furthermore, this assay endpoint can be referred to as a primary readout, because the performed assay has only produced 1 assay endpoint. To generalize the intended target to other relatable targets, this assay endpoint is annotated to the gpcr intended target family, where the subfamily is rhodopsin-like receptor.
Binding assays used specific radioligands (tritiated, iodinated) with non-radioactive competitive displacement ligands in agonist or antagonist protocols (as indicated) and various reference compounds and inhibitors to titrate specific binding to receptors and transporters. Most enzyme assays (CYPs, kinases, phosphatases, proteases, HDACs) used recombinant protein and specific substrates (fluorescence mostly, some colorimetric and radioactive) and inhibitors, followed by a biochemical separation of substrate and product. All assays for the biochemical HTS were initially run in duplicate at a single concentration (10 uM for CYP450 assays and 25 uM for all others). […] Each assay was run with positive and negative controls, and concurrent controls on every plate. The follow-up (secondary) screen tested active chemical-pairs in concentration series, as well as a few additional assays not tested in the primary screen, some selected negative inactives, and several cases re-run in the concentration series for confirmatory purposes.
For the molecule `CN(C)C(=O)C1(N2CCCCC2)CCN(CC[C@@]2(c3ccc(Cl)c(Cl)c3)CN(C(=O)c3ccccc3)CCO2)CC1`, the AC50 is 1.18 µM (active).
For the molecule `NCc1cccc(C2CCN(C(=O)c3ccc(C#Cc4ccccc4F)o3)CC2)c1`, the AC50 was 8.02 µM (active).
Still for that read-out and setting: as for `CCOC(=O)O[C@H](C)OC(=O)c1ccc2c(c1)cc(C(=O)NC1CCN(C(C)C)CC1)n2Cc1cc(-c2ccc(Cl)s2)on1`, the figure is 21.3 µM (active).
`O=c1ccc2ccccc2o1`: the outcome was inactive.
Still for that read-out and setting: as for `CC(C)(C)c1cc(/C=C2\SC(N)=NC2=O)cc(C(C)(C)C)c1O`, the entry is “inactive”.
As for `CN(C[C@@H](CC[N+]12CCC(C3CCCCC3)(CC1)CC2)c1ccc(Cl)c(Cl)c1)C(=O)c1cc(C(F)(F)F)cc(C(F)(F)F)c1`, the AC50 is 25 µM (active).
On to `Oc1ccc2ccccc2c1`, for which the AC50 is 9.86 µM (active).
On to `CN(C)c1ccc(C(=C2C=CC(=[N+](C)C)C=C2)c2ccc(N(C)C)cc2)cc1`, for which the AC50 was 18.5 µM (active).
As for `CCCCOC(=O)c1ccc(O)cc1`, the AC50 is 25 µM (active).
As to `CCCCCCCCCCCC[N+](C)(C)C`, the AC50 is 25 µM (active).
As for `c1ccc2n[nH]nc2c1`, the call was inactive.
For the molecule `Cc1occc1C(=O)Nc1ccc(C(=O)N2CCC(F)(F)/C(=C\C(=O)N3CCC(N4CCCCC4)CC3)c3ccccc32)cc1`, the molecule was classed as inactive.
Regarding `CC/C(=C(/CC)c1ccc(O)cc1)c1ccc(O)cc1`, the AC50 was 22.1 µM (active).
Still for that read-out and setting: as for `CCN(CC)C(=O)c1cc(S(=O)(=O)Cc2ccccc2)c(N2CCC(c3ccccc3)CC2)cc1N(CC)CCN(C)C`, the figure is 7.94 µM (active).
Same read-out and setting: for `COc1cc(C(=O)NC2CCN(C)CC2)ccc1Nc1ncc2c(n1)N(C1CCCC1)CC(F)(F)C(=O)N2C` the value was 3.34 µM (active); for `Cc1cc2c(cc1C(F)(F)F)N(C(=O)Nc1ccc(Oc3cccnc3C)nc1)CC2`, 0.00211 µM (active).
